High-throughput results from PubChem BioAssay.
D1 antag: human D1 dopamine receptor antagonism | actives 3.2% (n = 360,000) | AID 504652 | P21728 | activity change, negative = inhibition, % at 10 µM | HEK293 TREx D1 cells, calcium flux, dopamine EC80; active compounds read low; in the data active = activity change below about -30%
Target sequence (P21728 whole entry, looked up): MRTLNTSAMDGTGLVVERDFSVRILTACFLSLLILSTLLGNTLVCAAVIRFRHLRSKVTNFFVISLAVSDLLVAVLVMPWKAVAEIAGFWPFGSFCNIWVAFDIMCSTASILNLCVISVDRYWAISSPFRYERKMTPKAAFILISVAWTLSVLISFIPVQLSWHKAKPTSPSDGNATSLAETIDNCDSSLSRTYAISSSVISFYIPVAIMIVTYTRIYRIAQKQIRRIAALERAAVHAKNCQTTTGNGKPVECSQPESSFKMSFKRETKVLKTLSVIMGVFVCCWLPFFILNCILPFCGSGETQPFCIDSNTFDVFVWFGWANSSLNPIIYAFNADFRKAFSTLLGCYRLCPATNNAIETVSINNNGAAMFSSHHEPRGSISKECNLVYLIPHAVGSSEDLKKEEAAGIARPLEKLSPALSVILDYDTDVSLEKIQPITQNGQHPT
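Allosteric or orthosteric antagonism assessed as attenuation of the calcium response to EC80 dopamine, added 180 s after compound, in induced HEK293 Trex D1 cells loaded with no-wash calcium dye.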
D1 ag: activates the human D1 dopamine receptor; HEK293 T-REx D1 cells, calcium flux, agonist mode; activation, % at 2 µM; actives 1% (n = 360,000); in the data active = activation above about 30%
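Inducible HEK293 T-REx D1 cells, force-coupled to calcium signalling, were plated at 4000 cells/well with tetracycline and held overnight at 30 C. After no-wash calcium dye loading, compound-evoked calcium rise over 180 s flagged agonists.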
D3 ag: activates the human D3 dopamine receptor; P35462; D3R DiscoveRx beta-arrestin cells, luminescence, 90 min; max activation, %; actives 0.58% (n = 410,000); in the data active = max activation above about 30%
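Cells at 1500/well, incubated overnight, then treated with pinned compounds (dopamine as control) for 90 min at 37 degrees C. DiscoveRx reagent added for 30 - 60 minutes at room temperature; luminescence read.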
D1 PAM: enhances dopamine response at the human D1 receptor | actives 0.036% (n = 360,000) | P21728 | HEK293 TREx D1 cells, calcium flux, dopamine EC20 potentiation | potentiation, % at 10 µM | AID 504651; in the data active = potentiation above about 30%
D3 antag: antagonists of human D3 dopamine receptor. max response, negative = inhibition, %. P35462. D3R cells, DiscoveRx beta-arrestin luminescence, antagonist mode; active compounds read low. actives 2.5% (n = 360,000); in the data active = max response below about -50%; inconclusive = no clear call, values can overlap the other calls
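Cells plated overnight at 1500 cells/well, then exposed to library compounds with dopamine controls for 90 minutes at 37 degrees C. DiscoveRx reagent added for 30–60 minutes at room temperature; luminescence read, quantitative HTS format.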
Large screens that a line does not name were inactive; ! = not confirmed by another sample. Hits are enriched below; roughly 6% of the tested compounds scored in any of these assays.

CC(COc1ccccc1)NC(C)C(O)c1ccc(O)cc1 (configuration not stated)	D3 antag -87
Oc1ccccc1C=Nc1cccc2ccccc12	none
COc1ccc(N2CC(C(=O)OCC(=O)Nc3cccc(C)c3)CC2=O)cc1 (configuration not stated)	D1 antag -31
Cc1cc(NC(=O)CSc2nc3ccccc3n2CC(=O)N2CC(C)CC(C)C2)no1 (configuration not stated)	D1 antag -41
CCOc1cc(NC(=O)c2ccccn2)c(OCC)cc1NC(=O)c1ccc(C)cc1	none
CCn1cc2nc(SCc3cccc(OC)c3)n(Cc3ccc(Cl)cc3)c(=O)c2n1	none (no result: D3 antag)
COc1ccc(CNC(=O)C(C)n2c(=O)cc(C)c3c(C)nn(-c4ccccc4)c32)cc1 (configuration not stated)	D1 antag -53.7 (no result: D3 antag)
CCOC(=O)N1CCc2c(sc3c2c(=O)n(CCc2ccccc2)c(=O)n3CC(=O)Nc2ccccc2C)C1	none (no result: D3 antag)
COc1ccc(NC(=O)CCN2CCOCC2)c(OC)c1	none
O=C(c1ccc(-c2ccccc2)cc1)N1CCN(C(=O)c2ccco2)CC1	D1 antag -37
Cc1c(NC(=O)c2ccc(Br)o2)cccc1-c1nc2ccccc2o1	none (no result: D3 antag)
Cn1c(=O)cc(SCC(=O)NCCCN2CCN(c3ccccc3F)CC2)c2ccccc21	D3 antag -71
CCOC(=O)C1CCN(C(=O)c2cnn(-c3ccc(F)cc3)c2-n2cccc2)CC1	none (no result: D3 antag)
Cc1n[nH]c(C)c1CCCCOc1ccccc1	D1 antag -32
N#C/C(=C\c1ccc(Sc2ccccc2)o1)c1nc2ccccc2[nH]1	none
Cc1n[nH]c(C)c1CCCCOc1ccc([N+](=O)[O-])cc1	D1 antag -39
COCCn1c(COc2ccc(C)cc2)nc2ccccc21	D3 antag inconclusive
CCOc1ccccc1CNC(=O)c1cc2c(=O)n(Cc3ccco3)ccc2nc1C	none (no result: D3 antag)
OC(CNC1CCCCCC1)COc1cccc2ccccc12 (configuration not stated)	D1 ag 45, D3 antag -75
Cc1cccc(NC(=O)NCc2cccnc2)c1C	D1 antag -33.6
COC(=O)c1cccc2c1NC(=O)C2=O	D3 antag -74.9
CC(C)(C)CC(=O)OCC(=O)[C@@]12OC(C)(C)O[C@@H]1C[C@H]1[C@@H]3CCC4=CC(=O)C=C[C@]4(C)[C@@]3(F)[C@@H](O)C[C@@]12C	none (no result: D1 antag, D1 ag, D1 PAM, D3 antag)
COCOc1ccc(/C=C/C(=O)c2c(O)cc(OCOC)cc2OCOC)cc1	D3 ag 43 (no result: D1 antag, D1 ag, D1 PAM)
Cn1c2cc(Br)sc2c2cnn(Cc3c(F)cccc3F)c(=O)c21	none (no result: D3 ag, D3 antag)
O=C(O)c1ccc2c(c1)C(=O)N(C(Cc1ccccc1)C(=O)O)C2=O (configuration not stated)	none
Fc1ccc(CSc2nncn3c2cc2occc23)c(Cl)c1	none (no result: D3 antag)
COc1cc(OC)cc(C(=O)N2CCN(Cc3ccccc3Br)CC2)c1	none
COC(=O)c1ccc(NC(=O)CC2C(=O)N(c3cccc(OC)c3)C(=O)N2C(C)C)cc1 (configuration not stated)	D1 antag -32 (no result: D3 antag)
COc1ccc(C(=O)/C=C/C(=O)N(Cc2ccc(F)cc2)C(C(=O)NC2CCCCC2)c2ccncc2)c(O)c1 (configuration not stated)	D1 antag -31
COc1ccc(N2CCN(C(=O)c3cc(S(=O)(=O)N4CCCCCC4)cn3C)CC2)cc1	none (no result: D3 antag)
COc1cccc(C(=O)N(Cc2sccc2C)C2CCS(=O)(=O)C2)c1 (configuration not stated)	none (no result: D3 antag)
CC(=O)c1ccc(OCC(O)CN2CCN(c3ccccn3)CC2)cc1 (configuration not stated)	D1 antag -60, D3 ag 56, D3 antag -55
O=C(NC(=S)NNC(=O)c1ccccc1O)c1ccc(F)cc1	none
O=C(CSc1nnc(CNc2ccc(F)cc2)o1)OC1CCCCC1	D1 antag -31
CCOc1ccc(/C=C/c2nc(C#N)c(NC(C)CC)o2)cc1 (configuration not stated)	none (no result: D3 antag)
CC(O)[C@H]1CC[C@H]2[C@@H]3CC[C@H]4C[C@H](O)CC[C@]4(C)[C@H]3[C@H](O)C[C@]12C (some centres not stated)	D1 antag -50.1, D1 ag 71.7
COCc1nn2c(N)c(-c3ccccc3)cnc2c1-c1ccccc1	D1 antag -35
O=C(c1ccc(CS(=O)Cc2ccc(Cl)cc2)o1)N1CCN(c2ccc(F)cc2)CC1 (configuration not stated)	D1 antag -35.5
